Shown are actives, neighbours in structure and some others; about 6.1% of the full set was active somewhere.
D1 potentiator – Potentiators of Human D1 Dopamine Receptor: qHTS; D(1A) dopamine receptor (Homo sapiens), P21728; potentiation, % at 10 µM; HEK293 TREx D1 cells, calcium flux, dopamine EC20 potentiation; hit rate 0.036% among 360,000; in the data active means potentiation above about 30%; further: 0% is about no effect
DRD3 agonist – qHTS of D3 Dopamine Receptor Agonist: qHTS; D(3) dopamine receptor (Homo sapiens), P35462; D3R DiscoveRx beta-arrestin cells, luminescence, 90 min; max activation, %; hit rate 0.58% among 410,000; AID 652048, 2013; in the data active means max activation above about 30%; further: 0% is about no effect
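Cells at 1500/well, incubated overnight, then treated with pinned compounds (dopamine as control) for 90 min at 37 degrees C. DiscoveRx reagent added for 30 - 60 minutes at room temperature; luminescence read.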
D1 antagonist – Antagonist of Human D 1 Dopamine Receptor: qHTS. D(1A) dopamine receptor (Homo sapiens), P21728. HEK293 TREx D1 cells, calcium flux, dopamine EC80; active compounds read low. activity change, negative = inhibition, % at 10 µM. hit rate 3.2% among 360,000. AID 504652, 2011; in the data active means activity change below about -30%; further: on the % scale 0 is the no-effect control and ±100 the full control effect
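Antagonism measured as reduced calcium response to an EC80 dopamine addition following 180 s compound pre-read; cells were inducible HEK293 Trex D1 plated overnight at 30 C, read kinetically at 1 cycle/sec.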
D3 antag – qHTS of D3 Dopamine Receptor Antagonist: qHTS; D(3) dopamine receptor (Homo sapiens), P35462; D3R cells, DiscoveRx beta-arrestin luminescence, antagonist mode; active compounds read low; hit rate 2.5% among 360,000; max response, negative = inhibition, %; in the data active means max response below about -50%; inconclusive means no clear call, values can overlap the other calls; further: on the % scale 0 is the no-effect control and ±100 the full control effect
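Cells expressing the human receptor were seeded at 1500 cells/well, incubated overnight at 37 degrees C in 5% CO2, then exposed to library compounds with dopamine controls for 90 minutes at 37 degrees C before luminescent detection.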
ERG Ets-DNA blk – qHTS for Small Molecule Inhibitors of the ERG Ets/DNA interaction; Potency, µM (series often up to 76.9 µM), inactives show at the top dose FP activity, negative = inhibition, usual class: inhibitors; fluorescence polarization, His-ERG Ets domain / labelled DNA; hit rate 0.028% among 370,000; active means well fitted inhibition curve with a large enough effect in the polarisation, with a control signal flat; inconclusive means small, poorly fitted or top-dose-only effect, or effect the other way, or a change in a side signal; inactive means no such curve, though single readings can be large or run the other way; the % refers to the polarisation;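 further: polarization taken with two DNA probes labelled with fluorescein and Texas red; potency means the concentration at half of the fitted maximal effect; % of control where 0% means no effect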
Target sequence (P11308 whole entry, looked up, the tested form may be a part): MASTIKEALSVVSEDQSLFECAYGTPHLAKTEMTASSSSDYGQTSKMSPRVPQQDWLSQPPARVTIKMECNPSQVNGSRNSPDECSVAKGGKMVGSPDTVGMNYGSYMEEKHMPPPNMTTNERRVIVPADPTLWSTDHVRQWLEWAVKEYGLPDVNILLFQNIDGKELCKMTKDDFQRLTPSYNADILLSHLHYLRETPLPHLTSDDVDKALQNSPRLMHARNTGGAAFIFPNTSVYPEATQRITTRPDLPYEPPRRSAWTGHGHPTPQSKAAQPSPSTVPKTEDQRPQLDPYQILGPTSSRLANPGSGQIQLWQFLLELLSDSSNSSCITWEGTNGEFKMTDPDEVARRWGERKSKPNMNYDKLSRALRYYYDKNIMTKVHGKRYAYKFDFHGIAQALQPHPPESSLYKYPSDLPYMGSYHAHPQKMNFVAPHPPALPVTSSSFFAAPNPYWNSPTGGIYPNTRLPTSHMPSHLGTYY
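His-tagged ERG Ets domain (1 uM in the protein solution; 300mM KCl, 50mM Tris-HCl, 1mM EDTA, 1mM DTT, pH 7.5) received compound, then a probe mix of 5 nM fluorescein-DNA and 100nM Texas-615-DNA. Fluorescence polarization was read for both dyes.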
D1 agonist – Allosteric Agonists of the Human D1 Dopamine Receptor: qHTS; D(1A) dopamine receptor (Homo sapiens), P21728; HEK293 T-REx D1 cells, calcium flux, agonist mode; hit rate 1% among 360,000; activation, % at 2 µM; in the data active means activation above about 30%; further: 0% is about no effect
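Inducible HEK293 T-REx D1 cells, force-coupled to calcium signalling, were plated at 4000 cells/well with tetracycline and held overnight at 30 C. After no-wash calcium dye loading, compound-evoked calcium rise over 180 s flagged agonists.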
Numbers without * were called inactive; ? = inconclusive; . = no result given; ! = a repeat was not active.

SMILES	D1 potentiator	DRD3 agonist	D1 antagonist	D3 antag	ERG Ets-DNA blk	D1 agonist
Nc1nc(-c2ccccc2)c(-c2ccccc2)s1	0.5	1.6	-6.9	0.0	-1.2%	0.5
O=C(N/N=C/c1cc([N+](=O)[O-])ccc1O)c1ccc2c(c1)OCCO2	-9.5	-13.7	-5.1	-63.6*	-4.7%	0.0
COc1ccc(/C=N/NC(=O)Cn2cnc3ccccc3c2=O)cc1	1.3	6.1	4.7	24.9	-4.7%	-1.4
CCC(CC)C(=O)Nc1c2c(nn1-c1ccc(OC)cc1)CS(=O)(=O)C2	3.2	5.2	-5.0	5.6	-10.6%	1.3
O=C(Cc1ccccc1)Nc1ccc(SC(F)F)cc1	-4.6	-2.2	-39.6*	9.5	-3.0%	3.6
Cc1cc(=O)oc2c3c(cc(OCC(=O)NCc4ccccc4)c12)OC(C)(C)CC3	-6.5	12.7	-32.4*	5.3	-4.3%	1.5
COc1cc(C(=O)N2CCN(S(=O)(=O)c3cc(C)ccc3C)CC2)ccc1OCC(=O)N1CCOCC1	.	1.1	.	-1.9	25.5%	.
CCc1nc2c(OCC(=O)N3CCOCC3)cccn2c1N(C)C(=O)COc1ccccc1	.	1.6	.	-52.7*	.	.
NCC12CC3CC(C1)CC(CN)(C3)C2	3.9	0.1	-4.1	1.9	0.3%	-0.7
Cc1ccc(S(=O)(=O)N2[C@@H](c3ccccc3)C(C(=O)O)=CC[C@H]2c2ccc(Cl)c(Cl)c2)cc1	-4.5	-28.2	5.0	-21.5	7.1%	8.3
COc1ccc(N2C(=O)c3ccccc3NC(=O)C2C(=O)Nc2ccc(N3CCOCC3)cc2)cc1 (stereo unspecified)	.	8.3	.	21.0	.	.
COc1ccc(S(=O)(=O)NCC(=O)Nc2ccc3c(c2)OCCO3)cc1OC	3.5	-3.0	-2.1	-50.2*	2.5%	5.6
C/C(CCc1oc2c(Br)cc(Br)cc2c1-c1ccc(C)o1)=N\O	-1.1	-11.1	-4.7	-9.0	.	-1.5
Cn1c(C(=O)N2CCC(C(=O)N3CCN(Cc4ccc5c(c4)OCO5)CC3)CC2)cc2sccc21	5.7	-9.1	-15.8	0.0	9.8%	3.1
COc1ccc(NC(C)=O)cc1S(=O)(=O)N(C)Cc1c(C)nn(-c2ccccc2)c1C	-9.9	-3.5	-32.8*	-6.9	8.6%	1.7
CCOC(=O)C1=C(C)Nc2ncnn2C1c1cc(Br)ccc1F (stereo unspecified)	2.8	1.9	-32.8*	-9.0	5.0%	-0.5
Cc1c(C(=O)NCC2COc3ccccc3O2)oc2ccc(S(=O)(=O)N3CC(C)CC(C)C3)cc12 (stereo unspecified)	-3.3	-25.4	-30.9*	-20.5	.	2.7
O=C(O)CCn1cnc2onc(-c3ccccc3Cl)c2c1=O	6.0	-4.5	-3.3	.	-5.7%	-0.4
CCN(c1ccccc1)S(=O)(=O)c1cc(C(=O)Nc2ccc(Br)cc2)ccc1F	-2.8	-0.5	-36.8*!	?	2.0%	7.4
COc1cc(-c2nc3n(c(=O)c2C#N)CCS3)cc(OC)c1OC	2.2	-2.1	-7.9	-6.2	-13.6%	4.0
COc1ccc(C(=O)Nc2oc(-c3ccccc3)c(-c3ccccc3)c2C#N)cc1	-2.7	-17.3	3.0	-63.8*	3.1%	0.9
O=C(NC(=S)Nc1ccccn1)c1ccc(-c2ccccc2)cc1	-8.7	-10.1	-32.2*	?	3.2%	5.9
Cn1c(=O)oc2cc(S(=O)(=O)N3CCC(C(=O)N4CC=C(c5ccccc5)CC4)CC3)ccc21	.	-9.2	-3.8	1.9	-9.2%	19.6
COc1ccccc1-c1nc2c3ccccc3nc(=S)n2[nH]1	4.2	2.6	2.9	-11.2	4.0%	2.3
COc1cc(C)c(Br)cc1S(=O)(=O)N1CCOCC1	-4.1	4.9	8.7	-19.7	8.0%	0.6
CSCCC(c1nnnn1-c1c(C)cccc1C)N1CCN(C/C=C/c2ccccc2)CC1 (stereo unspecified)	.	-13.9	.	-95.1*	.	.
